# PubChem BioAssay
# Unmarked numbers belong to inactive results. Some of the results follow. The source made the active and inactive calls. Unless noted, no stated cut-off is given here; in the data, active means inhibition above about 33%; inactive means the rest.
# Assays:
# [1] = StAR promoter reporter inhibitors, counter-screen for LRH-1 inverse agonist project, cell-based, luminescence, high throughput (AID 651611; in the data active means inhibition above about 28%); settings: StAR promoter luciferase reporter counterscreen, at 3.6 µM, hits give high values
# [2] = target: Nuclear receptor subfamily 5 group A member 2 (Homo sapiens) (UniProt O00482); test: NR5A2 activity suppression in reporter cells – cell-based, luminescence, confirmation (AID 651613; in the data active means inhibition above about 42%;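 further: HEK293T cells co-transfected with LRH-1 and StAR promoter luciferase reporter; 0% = vehicle wells and 100% = parental cells lacking receptor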); settings: cell-based LRH-1 luciferase reporter, inverse agonism; at 3.6 µM; hits give high values
# Nuclear receptor subfamily 5 group A member 2 (Homo sapiens), sequence (O00482 whole entry, looked up): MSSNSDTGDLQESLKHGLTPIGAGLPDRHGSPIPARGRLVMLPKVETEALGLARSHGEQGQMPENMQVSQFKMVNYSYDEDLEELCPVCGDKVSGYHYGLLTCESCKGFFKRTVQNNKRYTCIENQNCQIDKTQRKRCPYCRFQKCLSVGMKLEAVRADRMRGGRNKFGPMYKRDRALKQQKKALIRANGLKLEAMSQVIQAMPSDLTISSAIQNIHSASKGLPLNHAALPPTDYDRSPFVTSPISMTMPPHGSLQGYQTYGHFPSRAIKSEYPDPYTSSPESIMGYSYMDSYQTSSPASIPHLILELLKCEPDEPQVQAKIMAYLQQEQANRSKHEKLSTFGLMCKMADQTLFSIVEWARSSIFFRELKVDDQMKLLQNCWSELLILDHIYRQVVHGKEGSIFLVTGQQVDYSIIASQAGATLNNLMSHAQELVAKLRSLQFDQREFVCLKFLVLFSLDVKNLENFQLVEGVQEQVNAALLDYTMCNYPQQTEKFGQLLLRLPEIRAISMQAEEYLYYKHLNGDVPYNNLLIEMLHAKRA
# [3] = target: Steroidogenic factor 1 (Homo sapiens) (UniProt Q13285); test: inverse agonism at SF1 nuclear receptor – cell-based, luminescence, high throughput, counter-screen for LRH-1 inverse agonist project (AID 651614; in the data active means inhibition above about 44%;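 further: cells cotransfected with StAR promoter reporter and SF1 expression vector; 0% = vehicle on cells with receptor and 100% = vehicle on cells lacking receptor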); settings: cell-based SF1 luciferase reporter, at 3.6 µM, hits give high values
# Steroidogenic factor 1 (Homo sapiens), sequence (Q13285 whole entry, looked up, the tested form may be a part): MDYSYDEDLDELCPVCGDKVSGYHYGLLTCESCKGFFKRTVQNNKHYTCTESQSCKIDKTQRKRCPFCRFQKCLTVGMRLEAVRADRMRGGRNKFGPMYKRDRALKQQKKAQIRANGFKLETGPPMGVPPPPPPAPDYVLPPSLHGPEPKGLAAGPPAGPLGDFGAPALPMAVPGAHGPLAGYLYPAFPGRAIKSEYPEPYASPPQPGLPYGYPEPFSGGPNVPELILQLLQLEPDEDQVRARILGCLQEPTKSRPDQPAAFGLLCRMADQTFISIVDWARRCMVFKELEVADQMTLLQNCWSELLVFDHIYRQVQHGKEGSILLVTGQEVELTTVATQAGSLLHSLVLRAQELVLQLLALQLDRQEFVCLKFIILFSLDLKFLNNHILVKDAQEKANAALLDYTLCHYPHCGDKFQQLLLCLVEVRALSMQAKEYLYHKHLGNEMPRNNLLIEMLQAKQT
# [4] = compounds suppressing VP16-driven luciferase signal – cell-based, luminescence, high throughput, counter-screen for LRH-1 inverse agonist project (AID 651615); settings: Gal4-VP16 luciferase reporter cells, at 3.6 µM, hits give high values
# [5] = target: Nuclear receptor coactivator 1 (Homo sapiens) (UniProt Q15788); test: NCOA1 GAL4-fusion reporter inhibition – cell-based, luminescence, quadruplicate, confirmation (AID 588820;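 active means mean inhibition above 46.68%, the untreated control wells mean plus 3 SD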;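 further: 0% = DMSO wells and 100% = gossypol 36 µM treated wells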); settings: HEK293 GAL4-SRC1 luciferase reporter, at 3.6 µM, hits give high values
# Nuclear receptor coactivator 1 (Homo sapiens), sequence (Q15788 whole entry, looked up, the tested form may be a part): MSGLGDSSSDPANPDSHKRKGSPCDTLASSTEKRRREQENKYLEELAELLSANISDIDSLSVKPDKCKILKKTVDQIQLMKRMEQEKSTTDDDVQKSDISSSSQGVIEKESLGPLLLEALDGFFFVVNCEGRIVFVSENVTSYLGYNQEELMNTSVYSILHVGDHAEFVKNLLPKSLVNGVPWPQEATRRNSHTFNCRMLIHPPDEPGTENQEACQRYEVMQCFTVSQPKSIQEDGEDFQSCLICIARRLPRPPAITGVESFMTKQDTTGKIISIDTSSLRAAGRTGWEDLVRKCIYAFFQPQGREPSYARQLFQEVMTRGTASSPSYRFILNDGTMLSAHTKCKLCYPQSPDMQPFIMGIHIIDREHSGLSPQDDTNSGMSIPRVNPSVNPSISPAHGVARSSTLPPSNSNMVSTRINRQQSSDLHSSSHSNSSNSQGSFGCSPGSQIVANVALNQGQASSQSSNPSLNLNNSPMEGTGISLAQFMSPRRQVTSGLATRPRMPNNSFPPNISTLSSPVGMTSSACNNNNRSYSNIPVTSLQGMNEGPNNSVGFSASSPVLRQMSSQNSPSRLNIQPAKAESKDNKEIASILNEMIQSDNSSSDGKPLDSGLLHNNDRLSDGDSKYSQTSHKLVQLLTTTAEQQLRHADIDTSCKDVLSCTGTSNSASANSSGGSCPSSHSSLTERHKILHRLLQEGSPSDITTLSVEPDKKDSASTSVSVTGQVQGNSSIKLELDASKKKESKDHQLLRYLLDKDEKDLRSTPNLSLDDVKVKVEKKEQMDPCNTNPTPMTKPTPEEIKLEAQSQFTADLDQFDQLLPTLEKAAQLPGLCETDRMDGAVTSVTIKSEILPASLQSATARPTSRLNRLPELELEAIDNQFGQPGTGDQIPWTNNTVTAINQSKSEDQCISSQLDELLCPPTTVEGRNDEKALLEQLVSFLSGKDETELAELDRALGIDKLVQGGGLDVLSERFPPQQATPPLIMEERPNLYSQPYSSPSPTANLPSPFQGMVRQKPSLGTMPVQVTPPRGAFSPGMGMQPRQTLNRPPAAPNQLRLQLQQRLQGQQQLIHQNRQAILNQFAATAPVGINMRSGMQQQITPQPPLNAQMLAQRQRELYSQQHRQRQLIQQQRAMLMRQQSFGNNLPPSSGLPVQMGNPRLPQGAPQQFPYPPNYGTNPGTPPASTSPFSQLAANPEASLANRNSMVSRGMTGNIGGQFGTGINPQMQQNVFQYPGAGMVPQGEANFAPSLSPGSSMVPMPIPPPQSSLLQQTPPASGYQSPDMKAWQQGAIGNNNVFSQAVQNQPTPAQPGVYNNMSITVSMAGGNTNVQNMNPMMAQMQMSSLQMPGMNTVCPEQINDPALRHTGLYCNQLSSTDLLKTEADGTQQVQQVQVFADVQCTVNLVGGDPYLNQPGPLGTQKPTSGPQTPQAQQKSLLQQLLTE
# [6] = repression of VP16-driven luciferase reporter – cell-based, luminescence, high throughput, counter-screen for SRC1 inhibitor project (AID 588824; in the data active means inhibition above about 25%); settings: cell-based VP16 transactivation luciferase luminescence; at 3.6 µM; hits give high values
# [7] = target: Photoreceptor-specific nuclear receptor (Homo sapiens) (UniProt Q9Y5X4); test: retest of NR2E3-NCOR disrupting agonists – cell-based, luminescence, CHO-S two-hybrid, confirmation (AID 624378;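 active means average inhibition above a cutoff equal to the mean inhibition of all tested compounds plus one SD, cut at about 70% in these data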;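 further: 0% = DMSO in NR2E3 cells and 100% = DMSO in cells lacking NR2E3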); settings: CHO-S mammalian two-hybrid NR2E3-NCOR, luciferase luminescence; at 3.98 µM; hits give high values
# Photoreceptor-specific nuclear receptor (Homo sapiens), sequence (Q9Y5X4 whole entry, looked up, the tested form may be a part): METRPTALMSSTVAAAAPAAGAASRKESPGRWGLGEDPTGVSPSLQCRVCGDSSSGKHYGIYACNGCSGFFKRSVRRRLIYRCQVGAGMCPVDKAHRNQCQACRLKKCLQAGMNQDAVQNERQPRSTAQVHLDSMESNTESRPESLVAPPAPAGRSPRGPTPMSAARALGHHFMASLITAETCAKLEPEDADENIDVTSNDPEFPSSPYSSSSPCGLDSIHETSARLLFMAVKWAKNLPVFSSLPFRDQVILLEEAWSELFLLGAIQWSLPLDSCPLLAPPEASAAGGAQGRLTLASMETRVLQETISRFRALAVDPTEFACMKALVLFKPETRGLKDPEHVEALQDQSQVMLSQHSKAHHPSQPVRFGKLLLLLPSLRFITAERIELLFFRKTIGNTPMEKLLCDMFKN
# [8] = nonselective effects on VP16 transactivation – cell-based, luminescence, CHO-S, high throughput, counter-screen for NR2E3 agonist project, confirmation (AID 624379;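 active means mean inhibition above a cutoff equal to the average over all tested compounds plus one standard deviation, cut at about 70% in these data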;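 further: luciferase from a UAS reporter driven by GAL4-VP16 transactivation; 0% = DMSO with VP16-transfected cells and 100% = DMSO with cells lacking VP16; higher means less reporter light so more repression of VP16 activity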); settings: CHO-S GAL4-VP16 luciferase reporter, at 3.98 µM, hits give high values
# [9] = target: Receptor-interacting serine/threonine-protein kinase 2 (Homo sapiens) (UniProt O43353); test: inhibitors of RIPK2 association with NOD2 – fluorescence, CHO cells, BLA complementation, triplicate, confirmation (AID 624370;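 active means mean inhibition across replicates above a set limit taken from the earlier primary screen, cut at about 21% in these data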;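 further: 0% = DMSO-only wells and the high end = clavulanate BLA-blocked wells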); settings: CCF4 FRET, at 4.98 µM, hits give high values
# Receptor-interacting serine/threonine-protein kinase 2 (Homo sapiens), sequence (O43353 whole entry, looked up): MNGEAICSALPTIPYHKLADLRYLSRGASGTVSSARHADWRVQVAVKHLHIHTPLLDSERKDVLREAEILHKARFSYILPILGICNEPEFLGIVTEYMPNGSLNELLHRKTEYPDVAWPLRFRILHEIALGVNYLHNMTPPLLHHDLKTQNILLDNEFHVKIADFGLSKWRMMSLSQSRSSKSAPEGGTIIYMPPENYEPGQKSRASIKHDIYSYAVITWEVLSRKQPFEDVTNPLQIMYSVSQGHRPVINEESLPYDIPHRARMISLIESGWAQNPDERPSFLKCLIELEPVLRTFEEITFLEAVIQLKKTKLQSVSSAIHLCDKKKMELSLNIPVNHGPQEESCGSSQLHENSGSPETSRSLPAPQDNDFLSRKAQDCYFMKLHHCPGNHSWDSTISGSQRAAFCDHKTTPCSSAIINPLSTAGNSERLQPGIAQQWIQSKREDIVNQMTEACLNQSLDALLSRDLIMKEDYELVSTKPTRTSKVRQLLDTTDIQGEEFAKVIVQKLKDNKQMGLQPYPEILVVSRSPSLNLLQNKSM
# [10] = BLA reporter readout interference – cell-based, CHO-K1 CMV-bla, CCF4 FRET, fluorescence, artefact control for NOD2-RIPK2 interaction inhibitor project, confirmation (AID 624371;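 active means mean inhibition above the low-control mean inhibition plus three low-control SD, cut at about 11% in these data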;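 further: 0% = DMSO only wells and 100% = clavulanate high control wells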); settings: CCF4 FRET ratio, counterscreen, at 4.98 µM, hits give high values
structure (smiles),measurement,setting,value
Cc1cc(OCC(=O)OC(C)C)c2c3c(c(=O)oc2c1)CCCC3,inhibition,[1],14.7%
same,inhibition,[2],57.9% (active)
same,inhibition,[3],54.9% (active)
same,inhibition,[4],-9.99%
COc1ccc(-n2nnnc2C(c2ccccc2)N2CCC(n3c(=O)[nH]c4ccccc43)CC2)cc1 (configuration not stated),inhibition,[5],-22.4%
same,inhibition,[6],5.11%
CCC(C)N1C(=O)/C(=C\c2ccc(N3CCCCCC3)cc2)C(=O)NC1=S (configuration not stated),inhibition,[1],1.31%
same,inhibition,[2],58.9% (active)
same,inhibition,[3],40.2%
same,inhibition,[4],-2.53%
CCN(CC)C1=NC(=[N+](CC)CC)c2ccccc21,inhibition,[5],9.91%
same,inhibition,[6],31.1% (active)
same,inhibition,[1],33.7% (active)
same,inhibition,[2],107% (active)
same,inhibition,[3],74.5% (active)
same,inhibition,[4],85.6% (active)
CC(=NCc1ccc2c(c1)OCO2)c1c(O)[nH]c(=O)[nH]c1=O,inhibition,[7],2.39%
same,inhibition,[8],8.56%
COC(=O)C(C)Oc1cc(C)cc2oc(=O)c3c(c12)CCCC3 (configuration not stated),inhibition,[1],14.4%
same,inhibition,[2],63.3% (active)
same,inhibition,[3],55.9% (active)
same,inhibition,[4],-29.8%
O=Cc1cn(Cc2cccc([N+](=O)[O-])c2)c2ccccc12,inhibition,[5],39.9%
same,inhibition,[6],30.7% (active)
same,inhibition,[1],65.6% (active)
same,inhibition,[2],74.4% (active)
same,inhibition,[3],80.3% (active)
same,inhibition,[4],14.4%
CCOC(=O)[C@]12Cc3cc(OC)ccc3[C@H]1N(C1CCCCC1)C(=O)c1ccccc12,inhibition,[1],49.6% (active)
same,inhibition,[2],93.3% (active)
same,inhibition,[3],42.2%
same,inhibition,[4],87.4% (active)
CCCCn1nnnc1C(CCSC)N1CCC(n2c(=O)[nH]c3ccccc32)CC1 (configuration not stated),inhibition,[5],-63.4%
same,inhibition,[6],6.98%
CC1=CC2OC3CC4OC(=O)C=CC=CC(=O)OCCC(C)C(O)C(=O)OCC2(CC1)C4(C)C31CO1 (configuration not stated),inhibition,[1],96.6% (active)
same,inhibition,[2],109% (active)
same,inhibition,[3],98.2% (active)
same,inhibition,[4],98.1% (active)
CCOC(=O)[C@]12Cc3c(cc(OC)c(OC)c3OC)[C@H]1N(C1CCCCC1)C(=O)c1ccccc12,inhibition,[1],45.9% (active)
same,inhibition,[2],99.8% (active)
same,inhibition,[3],46.2% (active)
same,inhibition,[4],89.3% (active)
O=C(c1cn(Cc2ccccc2F)c2ncccc12)C(F)(F)F,inhibition,[5],-9.15%
same,inhibition,[6],-0.44%
COc1ccc(C(c2nnnn2Cc2ccccc2)N2CCC(n3c(=O)[nH]c4ccccc43)CC2)cc1 (configuration not stated),inhibition,[5],-42.8%
same,inhibition,[6],-11.4%
Cc1cc(OC(=O)c2ccco2)c2c3c(c(=O)oc2c1)CCCC3,inhibition,[1],7.67%
same,inhibition,[2],56% (active)
same,inhibition,[3],47.2% (active)
same,inhibition,[4],20.2%
CCN1CCN(c2cc(N3CCCC3)c([N+](=O)[O-])cc2F)CC1,inhibition,[1],1.38%
same,inhibition,[2],51.2% (active)
same,inhibition,[3],46.4% (active)
same,inhibition,[4],15.6%
COc1cccc2cc(-c3cc(=O)oc4ccc(OC(=O)N(C)C)cc34)oc12,inhibition,[5],-17.6%
same,inhibition,[6],-14.6%
CC[n+]1c(/C=C/C=C/c2ccc(N(C)C)cc2)sc2ccccc21,inhibition,[1],54% (active)
same,inhibition,[2],104% (active)
same,inhibition,[3],86.4% (active)
same,inhibition,[4],86.5% (active)
COc1cc2c(cc1OC)C1C(=O)c3ccc4c(c3OC1CO2)CC(C(C)C)O4 (configuration not stated),inhibition,[5],-30.2%
same,inhibition,[6],41.4% (active)
same,inhibition,[1],40.3% (active)
same,inhibition,[2],71.2% (active)
same,inhibition,[3],73.1% (active)
same,inhibition,[4],65.5% (active)
CCCCCCN=C(CC)c1c(O)n(CCCC)c(=O)[nH]c1=O,inhibition,[7],84.2% (active)
same,inhibition,[8],56.9%
COC1/C=C/C=C(\C)Cc2cc(O)c(Cl)c(c2)N(C)C(=O)CC(OC(=O)C(C)C)C2(C)OC2C(C)C2CC1(O)NC(=O)O2 (configuration not stated),inhibition,[1],64.9% (active)
same,inhibition,[2],60.1% (active)
same,inhibition,[3],62.5% (active)
same,inhibition,[4],32.6% (active)
N#CCCn1cc(C(=O)Nc2ccc([N+](=O)[O-])cc2)c(-c2ccccc2)n1,inhibition,[1],7.58%
same,inhibition,[2],35.3%
same,inhibition,[3],41.5%
same,inhibition,[4],15.5%
Cc1cc(S(=O)(=O)NC(C)C)ccc1OCC(=O)N1CCN(Cc2ccc3c(c2)OCO3)CC1,inhibition,[1],16.6%
same,inhibition,[2],52.9% (active)
same,inhibition,[3],40%
same,inhibition,[4],19.5%
CCOC(=O)[C@]12Cc3ccccc3[C@H]1N(C1CCCCC1)C(=O)c1cc(OC)ccc12,inhibition,[9],61.3% (active)
same,inhibition,[10],0.28%
same,inhibition,[1],55.3% (active)
same,inhibition,[2],98% (active)
same,inhibition,[3],58.9% (active)
same,inhibition,[4],85.2% (active)
CC(C)(C)c1ccc(CSc2cnn(C(C)(C)C)c(=O)c2Cl)cc1,inhibition,[5],-34.9%
same,inhibition,[6],44.7% (active)
same,inhibition,[1],28.1% (active)
same,inhibition,[2],99.2% (active)
same,inhibition,[3],63.8% (active)
same,inhibition,[4],57.7% (active)
